According to PubChem BioAssay AID651593 (National Center for Advancing Translational Sciences (NCATS), 2012):
In all, about 1,100 compounds went through this assay and about 860 (78%) were called active. Roughly 19% stayed inconclusive and do not appear here. Calls follow the shape of the dose curve; as a rule, active = well fitted activation curve with a large enough effect; inconclusive = small, poorly fitted or top-dose-only effect; inactive = flat fitted curve, though single readings scatter. So high a share suggests a set chosen from earlier hits. The list shows a part of the results.

Experiment: qHTS of Nrf2 Activators: Hit Validation in Primary Assay; also: nearly all actives have a fitted effect of over 70% in size
Settings: Nrf2/ARE reporter cell assay; Potency: activation; series mostly up to 46.1 µM
Source text: Many diseases have some form of oxidative stress injury and ties to inflammation, causing a host of problems for the patient. The antioxidant response element (ARE) plays an important role in alleviating the harmful effects of oxidative stress. The antioxidant response element (ARE) is a transcriptional regulatory element involved in the activation of genes coding for a number of antioxidant proteins and detoxifying enzymes. These enzymes work in concert to protect tissues from oxidative insults and chemical toxicities in human hepatocytes and immune cells. The protective effects of ARE activation are primarily triggered through Nrf2 (NF-E2-related factor) binding to and activating AREs. It is known that Nrf2 controls the production of over 250 antioxidant and detoxification proteins (Hu et al., 2006), thereby protecting tissues by increasing cellular antioxidant content and suppressing inflammatory signaling pathways. The transcription factor Nrf2 is a central link between oxidative chemicals, such as phenolic antioxidants and electrophilic compounds, and the activation of ARE. Nrf2 levels are constitutively low as a consequence of its interaction with Keap1, which targets its degradation (Zipper and Mulcahy, 2002). Electrophiles react with key cysteine residues in Keap1, releasing Nrf2 and allowing its translocation to the nucleus. Once within the nucleus, Nrf2 complexes with coactivators such as p300, and binds to the AREs to induce gene transcription of cytoprotective enzymes, resulting in the prevention of toxicity. Activation of Nrf2 protects tissues by increasing cellular antioxidant content and suppressing inflammatory signaling pathways. Identifying novel and potent Nrf2 activators by using the AREc32 cell line to detect ARE activation by small molecules will lead to the identification and development of probes to study protective pathways in multiple tissues. These specific probes are essential to study the ARE pathway, and eventually to determine whether this pathway does activate genes that could protect against a host of diseases, including cardiovascular diseases, obesity, diabetes, Alzheimer's, and Parkinson's disease.
This project's aim is to identify novel and potent Nrf2 activators by using the AREc32 cell line to detect ARE activation by small molecules, which will lead to the identification and development of probes to study the ARE pathway.
NIH Chemical Genomics Center [NCGC]
NIH Molecular Libraries Probe Centers Network [MLPCN]
Assay Submitter (PI): Curtis Klaassen, University of Kansas Medical Center
Quantification of ARE activation after compound treatment was measured by the Steady-Glo Luciferase (R) assay system (Promega) in AREc32_fluc stable cells. The Steady-Glo reagent acts by cell lysis and generation of a luminescent signal proportional to ARE activation, through the luciferase reporter in the AREc32 stable cell line. AREc32_fluc cells were harvested from T225 flask and resuspended in phenol red free OPTI-MEM medium with 5% FBS. Then 5 microL of 200,000 cells/mL resuspended cells were dispensed into each well of white, solid bottom, 1536-well tissue culture-treated plates using a Multidrop Combi dispenser. After overnight culture at 37 degrees C with 5% CO2, a total of 23 nL of compounds at 5 selected concentrations from the MLSMR/Sytravon or positive control (40 uM stock of CDDO-IM and 2 mM of tBHQ) in DMSO was transferred to each well of the assay plate using a pintool (Kalypsys, San Diego, CA), and the plates were further incubated at 37 degrees C with 5% CO2 for 24 hours. After that, 2 microL of Steady Glo luminescent substrate mix (Promega) was added to each well. The plate was incubated at room temperature for 30 minutes. The plates were measured on a ViewLux plate reader (PerkinElmer) with clear filter.
Potency is read from the fitted curve at half-maximal effect.

Potency, active:
Cc1ccc2cc3c(NC(=O)c4ccco4)nn(C)c3nc2c1 2.59 µM
COC(=O)C1=C(C)NC(=O)/C1=C\c1ccco1 3.66 µM
O=C(CCS(=O)(=O)c1ccccc1)Nc1nc2c(s1)COc1ccccc1-2 6.51 µM
COc1ccc(-c2cc3ccccc3c(=O)o2)cc1 4.61 µM
COc1ccccc1C(=O)NCc1nc2cccnc2n1Cc1ccc(F)cc1 2.91 µM
O=c1oc(CCCO)cc2ccc(C#Cc3ccsc3)cc12 2.31 µM
O=C(N/N=C\C=C\c1ccco1)c1cc(-c2ccc3ccccc3c2)n[nH]1 8.2 µM
O=c1[nH]c(/C=C/c2ccccc2[N+](=O)[O-])nc2ccccc12 0.411 µM
C=CCSc1nccc(-c2cc(Cl)sc2Cl)n1 6.51 µM
Cc1ccc(-c2nc3cccnc3s2)cc1NC(=O)c1ccco1 8.2 µM
Nc1c(C(=O)Nc2ccccc2Br)sc2nc(-c3cccs3)ccc12 14.6 µM
CSc1nsc(SC)c1C(=O)Nc1ccc(Cl)cc1 4.61 µM
c1ccc(Cc2c(-c3ccco3)nc3c4ccccc4ccn23)cc1 9.2 µM
O=[N+]([O-])c1ccccc1S(=O)c1ccccc1[N+](=O)[O-] 16.4 µM
COc1ccc(Cl)cc1C(=O)O/N=C(\N)c1ccccn1 2.91 µM
O=[N+]([O-])c1ccccc1N/N=C/c1c[nH]c2ccccc12 2.59 µM
O=C(c1ccco1)c1cc2c(ccc3ccccc32)oc1=O 9.2 µM
Cc1ccc2c(N)c(C(=O)c3ccccc3)sc2n1 14.6 µM
Cc1nc2sc(C(=O)c3ccccc3)c(N)c2c2c1CCCC2 3.66 µM
O=C(Nc1nc2ccccc2[nH]1)c1cccc([N+](=O)[O-])c1 2.06 µM
O=[N+]([O-])c1cccc(/C=C/c2ccccn2)c1 4.61 µM
C/C(=N\NC(=O)COc1ccccc1[N+](=O)[O-])c1cccs1 6.51 µM
CC(=O)Oc1ccc(-c2nc3c(C)cccc3c(=O)o2)cc1 9.2 µM
O=C(NCCc1c[nH]c2ccccc12)c1ccc([N+](=O)[O-])o1 5.17 µM
COC(=O)c1c(NC(=O)c2ccco2)sc(C)c1C 2.59 µM
Cc1ccc(OCC(=O)Nc2cccc3ccccc23)c([N+](=O)[O-])n1 11.6 µM
CCOC(=O)c1sc(NC(=O)c2ccco2)nc1C 2.59 µM
O=C(N/N=C/C(Br)=C/c1ccccc1)c1ccc([N+](=O)[O-])cc1 18.4 µM
Cc1ccc(-n2nc3c([n+]2[O-])CCc2c-3no[n+]2[O-])cc1 0.291 µM
COC(=O)c1sccc1NC(=O)c1ccccc1 20.6 µM
CC(/C=C/c1ccco1)=N\NC(=O)CNc1ccc2ccccc2c1 16.4 µM
O=C(Nc1ncc2c(n1)-c1ccccc1CC2)c1ccccc1 5.17 µM
CC(=O)Oc1c(-c2ccco2)oc2ccccc2c1=O 0.651 µM
CSC1=NC(C)(C)C=C(/C=C/c2ccc(Cl)cc2)N1 9.2 µM
Cc1ccc([N+](=O)[O-])cc1NC(=S)NC(=O)c1ccco1 4.11 µM
O=C(Nc1ccc(Cl)cn1)c1cnn2cccnc12 5.17 µM
CC1CN(c2sc(S(C)(=O)=O)nc2S(=O)(=O)c2ccc(Cl)cc2)CC(C)O1 (stereo not drawn) 6.51 µM
Nc1nc(Nc2cccc(Cl)c2)nc(NCCO)c1[N+](=O)[O-] 2.59 µM
O=C1CSC(=S)N1Cc1cccnc1 10.3 µM
CSc1nc(N)nc(SCC(=O)c2ccccc2)c1C#N 7.31 µM
N#Cc1nc(-c2ccco2)oc1N1CCCC1 2.31 µM
O=C(CN1CCN(Cc2ccccc2)CC1)N/N=C\C=C/c1ccco1 20.6 µM
Cc1cc(C)n(-c2nc3ccccc3c(=O)n2OCc2ccc(F)cc2)n1 1.84 µM
O=S(=O)(c1ccc(F)cc1)c1snnc1-c1ccccc1 18.4 µM
N/C(=N\OC(=O)c1cc(Cl)ccc1Cl)c1cccnc1 2.59 µM
O=c1cc(-c2ccco2)nc(SCc2cccc(Cl)c2)[nH]1 1.16 µM
CCOC(=O)CCn1c(=O)c2cccn2c2cccnc21 18.4 µM
COc1ccccc1NC(=O)c1cnc(SCC(=O)NCCc2ccccc2)n(C)c1=O 3.66 µM
c1ccc2c(c1)nnn2-c1ncnc2sccc12 13 µM
O=C(Nc1nnc(-c2cccs2)s1)C1CC1 9.2 µM
Oc1ccccc1-c1csc(-c2ccccc2)n1 7.31 µM
c1ccc(CSc2nccc(-c3ccco3)n2)cc1 20.6 µM
Cc1ccccc1NC(=O)/C(C#N)=C\c1ccsc1 3.66 µM
Cn1c(N/N=C/c2cccs2)cc(=O)n(C)c1=O 2.59 µM
Fc1ccccc1-c1nc(-c2ccc(Cl)cc2)no1 3.26 µM
COc1ccc(NC(=O)c2cc(-c3ccco3)on2)c(OC)c1 2.31 µM
S=c1[nH]nc(-c2ccco2)n1/N=C/C(Cl)=C/c1ccccc1 23.1 µM
c1ccc(C2=Nn3c(nnc3-c3ccco3)SC2)cc1 1.84 µM
O=C(NC(=S)Nc1cccc2cccnc12)c1cccs1 2.91 µM
Cc1cc(C)c2oc(-c3ccc(C)c(NC(=O)/C=C/c4ccco4)c3)nc2c1 2.91 µM
Cc1cc(C)c2c(N)c(C(=O)c3ccc(Br)cc3)oc2n1 4.11 µM
O=C1C2C3C=CC(C4CC34)C2C(=O)N1/N=C/c1ccc([N+](=O)[O-])o1 (stereo not drawn) 3.66 µM
O=C(Nc1nccc(-c2cccs2)n1)c1cccs1 2.59 µM
CC1Oc2ccccc2OC1C(=O)Nc1ccccn1 (stereo not drawn) 2.91 µM

Potency, inactive:
c1ccc(-c2ccc3c(c2)NC(C2Nc4cc(-c5ccccc5)ccc4O2)O3)cc1 (stereo not drawn)
Cc1cc(CNC(=O)c2cccc([N+](=O)[O-])c2)c2ccccc2n1
O=C(CNC(=S)NC(=O)c1ccccc1Br)c1ccccc1
CC(C)(C)SCCNC(=O)/C=C/c1cccc([N+](=O)[O-])c1
COc1ccc(Cl)cc1C(=O)NC(=S)Nc1nc(C)cc(C)n1
